The full data set covers some 7,900 targets. This sample favours those with a hit. About 0.6% of all pairs of compound and target were hits. Unmarked numbers belong to inactive results.
How the values were obtained:
Assay in all cases: log2 fold change, soluble protein after heating vs DMSO (PISA); higher = thermal stabilisation; K562 cells, 10 uM, 30 min; active = over 0.2 and 3.5 SD of the protein, either way, in both replicates (recomputed)
[1] = compound: C[C@H](C1=CC=C(C=C1)C(=O)NC2=C3C=CNC3=NC=C2)N
Summary of the method: (§1)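 K562 cells at 2×10^6 cells/mL were treated for 30 min with 10 μM compound, and aliquots were heated for 3 min over 48°C-58°C before pooling. Extraction used PBS with 0.5% NP-40 at 4°C, and soluble protein was the supernatant after 21,000xg for 90 min, measured by TMTpro 16plex LC-MS/MS with channel sums equalised. Thermal stability values, relative to control samples and from duplicates, are log2 fold changes.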

gandotinib = compound: Cc1cc(Nc2cc(CN3CCOCC3)c3nc(C)c(Cc4ccc(Cl)cc4F)n3n2)n[nH]1 [gandotinib]
Summary of the method: as §1

tozasertib = compound: Cc1cc(Nc2cc(N3CCN(C)CC3)nc(Sc3ccc(NC(=O)C4CC4)cc3)n2)n[nH]1 [tozasertib]
Summary of the method: as §1

ispinesib = compound: Cc1ccc(C(=O)N(CCCN)[C@@H](c2nc3cc(Cl)ccc3c(=O)n2Cc2ccccc2)C(C)C)cc1 [ispinesib]
Summary of the method: as §1

[2] = compound: CS(=O)(=O)c1ccc(-c2cnc(N)c(C(=O)Nc3ccccc3)n2)cc1
Summary of the method: as §1

[3] = compound: C[C@@H]1COCCN1C2=NC(=NC(=C2)C3(CC3)S(=O)(=O)C)C4=C5C=CNC5=CC=C4
Summary of the method: as §1

duvelisib = compound: C[C@H](Nc1ncnc2nc[nH]c12)c1cc2cccc(Cl)c2c(=O)n1-c1ccccc1 [duvelisib]
Summary of the method: as §1

[4] = compound: Cc1cc(SCc2sc(-c3ccc(C(F)(F)F)cc3)nc2C)ccc1OCC(=O)O
Summary of the method: as §1

crizotinib = compound: C[C@@H](Oc1cc(-c2cnn(C3CCNCC3)c2)cnc1N)c1c(Cl)ccc(F)c1Cl [crizotinib]
Summary of the method: as §1

doramapimod = compound: Cc1ccc(-n2nc(C(C)(C)C)cc2NC(=O)Nc2ccc(OCCN3CCOCC3)c3ccccc23)cc1 [doramapimod]
Summary of the method: as §1

UniProt Q5RL73, sequence (Q5RL73 whole entry, looked up): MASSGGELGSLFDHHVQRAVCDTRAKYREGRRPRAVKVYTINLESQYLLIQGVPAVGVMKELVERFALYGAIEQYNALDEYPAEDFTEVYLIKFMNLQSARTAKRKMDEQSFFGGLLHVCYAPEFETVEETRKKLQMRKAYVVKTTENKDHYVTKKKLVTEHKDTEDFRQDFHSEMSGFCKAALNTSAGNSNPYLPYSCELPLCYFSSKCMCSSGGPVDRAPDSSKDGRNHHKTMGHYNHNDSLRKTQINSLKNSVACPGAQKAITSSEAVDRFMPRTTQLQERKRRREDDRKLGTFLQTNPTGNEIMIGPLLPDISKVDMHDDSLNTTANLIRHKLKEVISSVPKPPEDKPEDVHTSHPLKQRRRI
UniProt Q9H2X9, sequence (Q9H2X9 whole entry, looked up): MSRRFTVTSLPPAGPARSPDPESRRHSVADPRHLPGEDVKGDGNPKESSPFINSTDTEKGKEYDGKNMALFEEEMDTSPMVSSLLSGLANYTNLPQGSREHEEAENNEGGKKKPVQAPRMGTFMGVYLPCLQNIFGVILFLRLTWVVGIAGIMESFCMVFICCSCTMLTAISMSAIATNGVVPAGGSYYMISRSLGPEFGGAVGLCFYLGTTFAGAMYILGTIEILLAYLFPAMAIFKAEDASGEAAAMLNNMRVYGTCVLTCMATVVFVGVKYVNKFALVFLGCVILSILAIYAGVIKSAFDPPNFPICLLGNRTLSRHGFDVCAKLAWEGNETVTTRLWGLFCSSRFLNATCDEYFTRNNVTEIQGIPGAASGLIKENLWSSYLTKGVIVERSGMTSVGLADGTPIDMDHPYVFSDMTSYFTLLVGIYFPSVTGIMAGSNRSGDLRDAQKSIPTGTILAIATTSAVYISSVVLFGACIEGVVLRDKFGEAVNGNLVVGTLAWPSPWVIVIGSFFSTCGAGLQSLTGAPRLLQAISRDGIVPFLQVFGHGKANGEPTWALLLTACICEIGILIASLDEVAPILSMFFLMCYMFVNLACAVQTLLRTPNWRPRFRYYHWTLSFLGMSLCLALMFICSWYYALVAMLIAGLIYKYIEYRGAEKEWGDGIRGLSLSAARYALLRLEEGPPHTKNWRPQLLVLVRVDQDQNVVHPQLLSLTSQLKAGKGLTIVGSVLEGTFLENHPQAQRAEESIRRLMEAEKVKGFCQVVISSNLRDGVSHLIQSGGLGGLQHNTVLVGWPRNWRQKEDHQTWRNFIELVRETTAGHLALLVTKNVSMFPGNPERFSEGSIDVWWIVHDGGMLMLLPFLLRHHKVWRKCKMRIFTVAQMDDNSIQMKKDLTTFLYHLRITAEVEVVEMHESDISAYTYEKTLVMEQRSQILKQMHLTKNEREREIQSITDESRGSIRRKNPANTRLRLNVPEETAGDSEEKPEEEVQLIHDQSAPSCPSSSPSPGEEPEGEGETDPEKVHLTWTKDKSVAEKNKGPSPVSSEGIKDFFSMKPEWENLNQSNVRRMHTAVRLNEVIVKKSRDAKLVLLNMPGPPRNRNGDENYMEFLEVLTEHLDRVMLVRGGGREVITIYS
UniProt A1X283, sequence (A1X283 whole entry, looked up): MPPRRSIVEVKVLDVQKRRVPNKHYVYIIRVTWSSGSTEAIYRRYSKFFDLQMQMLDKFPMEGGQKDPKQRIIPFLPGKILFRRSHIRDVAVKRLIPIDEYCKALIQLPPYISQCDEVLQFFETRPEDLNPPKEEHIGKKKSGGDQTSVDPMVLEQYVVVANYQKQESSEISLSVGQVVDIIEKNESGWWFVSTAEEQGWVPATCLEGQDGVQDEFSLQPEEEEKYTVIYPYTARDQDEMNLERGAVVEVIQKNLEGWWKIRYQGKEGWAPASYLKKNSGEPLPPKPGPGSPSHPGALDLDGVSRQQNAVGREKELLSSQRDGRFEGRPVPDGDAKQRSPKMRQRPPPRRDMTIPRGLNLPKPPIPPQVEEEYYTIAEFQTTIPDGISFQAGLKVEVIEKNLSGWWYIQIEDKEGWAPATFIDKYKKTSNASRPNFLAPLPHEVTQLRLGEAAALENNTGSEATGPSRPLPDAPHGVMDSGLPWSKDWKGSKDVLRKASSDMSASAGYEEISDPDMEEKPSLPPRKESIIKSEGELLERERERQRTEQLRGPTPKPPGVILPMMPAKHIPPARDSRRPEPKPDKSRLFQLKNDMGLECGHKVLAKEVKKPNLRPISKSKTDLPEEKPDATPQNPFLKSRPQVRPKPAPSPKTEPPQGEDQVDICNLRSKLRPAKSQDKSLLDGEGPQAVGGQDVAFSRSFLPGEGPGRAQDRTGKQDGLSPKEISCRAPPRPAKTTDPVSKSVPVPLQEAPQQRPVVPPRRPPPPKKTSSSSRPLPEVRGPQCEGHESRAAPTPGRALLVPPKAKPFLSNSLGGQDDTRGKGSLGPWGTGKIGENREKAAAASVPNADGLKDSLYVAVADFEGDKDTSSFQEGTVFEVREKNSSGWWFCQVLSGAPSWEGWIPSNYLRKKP
UniProt P60903, sequence (P60903 whole entry, looked up): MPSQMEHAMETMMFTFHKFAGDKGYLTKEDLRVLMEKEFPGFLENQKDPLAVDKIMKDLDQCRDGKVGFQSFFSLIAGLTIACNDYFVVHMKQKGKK
UniProt Q8IZE3, sequence (Q8IZE3 whole entry, looked up): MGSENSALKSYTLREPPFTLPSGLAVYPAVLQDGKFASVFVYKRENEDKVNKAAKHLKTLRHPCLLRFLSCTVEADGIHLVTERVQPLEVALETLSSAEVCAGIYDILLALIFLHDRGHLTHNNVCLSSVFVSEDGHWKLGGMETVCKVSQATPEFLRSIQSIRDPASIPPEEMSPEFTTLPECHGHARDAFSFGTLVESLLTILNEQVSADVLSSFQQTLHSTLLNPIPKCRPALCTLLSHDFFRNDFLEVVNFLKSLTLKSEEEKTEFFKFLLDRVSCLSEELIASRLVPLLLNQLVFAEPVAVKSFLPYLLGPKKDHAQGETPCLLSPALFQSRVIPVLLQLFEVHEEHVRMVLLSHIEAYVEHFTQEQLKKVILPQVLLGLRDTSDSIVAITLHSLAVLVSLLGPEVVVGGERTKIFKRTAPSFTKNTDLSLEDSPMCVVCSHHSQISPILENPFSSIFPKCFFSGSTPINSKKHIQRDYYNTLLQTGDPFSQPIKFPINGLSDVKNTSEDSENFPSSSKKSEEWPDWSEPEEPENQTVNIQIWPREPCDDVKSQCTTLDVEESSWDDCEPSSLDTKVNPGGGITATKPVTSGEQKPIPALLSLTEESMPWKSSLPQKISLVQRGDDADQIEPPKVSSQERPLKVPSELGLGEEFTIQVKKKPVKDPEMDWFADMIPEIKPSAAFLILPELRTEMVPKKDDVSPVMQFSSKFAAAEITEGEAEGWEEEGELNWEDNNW
UniProt Q6R327, sequence (Q6R327 whole entry, looked up): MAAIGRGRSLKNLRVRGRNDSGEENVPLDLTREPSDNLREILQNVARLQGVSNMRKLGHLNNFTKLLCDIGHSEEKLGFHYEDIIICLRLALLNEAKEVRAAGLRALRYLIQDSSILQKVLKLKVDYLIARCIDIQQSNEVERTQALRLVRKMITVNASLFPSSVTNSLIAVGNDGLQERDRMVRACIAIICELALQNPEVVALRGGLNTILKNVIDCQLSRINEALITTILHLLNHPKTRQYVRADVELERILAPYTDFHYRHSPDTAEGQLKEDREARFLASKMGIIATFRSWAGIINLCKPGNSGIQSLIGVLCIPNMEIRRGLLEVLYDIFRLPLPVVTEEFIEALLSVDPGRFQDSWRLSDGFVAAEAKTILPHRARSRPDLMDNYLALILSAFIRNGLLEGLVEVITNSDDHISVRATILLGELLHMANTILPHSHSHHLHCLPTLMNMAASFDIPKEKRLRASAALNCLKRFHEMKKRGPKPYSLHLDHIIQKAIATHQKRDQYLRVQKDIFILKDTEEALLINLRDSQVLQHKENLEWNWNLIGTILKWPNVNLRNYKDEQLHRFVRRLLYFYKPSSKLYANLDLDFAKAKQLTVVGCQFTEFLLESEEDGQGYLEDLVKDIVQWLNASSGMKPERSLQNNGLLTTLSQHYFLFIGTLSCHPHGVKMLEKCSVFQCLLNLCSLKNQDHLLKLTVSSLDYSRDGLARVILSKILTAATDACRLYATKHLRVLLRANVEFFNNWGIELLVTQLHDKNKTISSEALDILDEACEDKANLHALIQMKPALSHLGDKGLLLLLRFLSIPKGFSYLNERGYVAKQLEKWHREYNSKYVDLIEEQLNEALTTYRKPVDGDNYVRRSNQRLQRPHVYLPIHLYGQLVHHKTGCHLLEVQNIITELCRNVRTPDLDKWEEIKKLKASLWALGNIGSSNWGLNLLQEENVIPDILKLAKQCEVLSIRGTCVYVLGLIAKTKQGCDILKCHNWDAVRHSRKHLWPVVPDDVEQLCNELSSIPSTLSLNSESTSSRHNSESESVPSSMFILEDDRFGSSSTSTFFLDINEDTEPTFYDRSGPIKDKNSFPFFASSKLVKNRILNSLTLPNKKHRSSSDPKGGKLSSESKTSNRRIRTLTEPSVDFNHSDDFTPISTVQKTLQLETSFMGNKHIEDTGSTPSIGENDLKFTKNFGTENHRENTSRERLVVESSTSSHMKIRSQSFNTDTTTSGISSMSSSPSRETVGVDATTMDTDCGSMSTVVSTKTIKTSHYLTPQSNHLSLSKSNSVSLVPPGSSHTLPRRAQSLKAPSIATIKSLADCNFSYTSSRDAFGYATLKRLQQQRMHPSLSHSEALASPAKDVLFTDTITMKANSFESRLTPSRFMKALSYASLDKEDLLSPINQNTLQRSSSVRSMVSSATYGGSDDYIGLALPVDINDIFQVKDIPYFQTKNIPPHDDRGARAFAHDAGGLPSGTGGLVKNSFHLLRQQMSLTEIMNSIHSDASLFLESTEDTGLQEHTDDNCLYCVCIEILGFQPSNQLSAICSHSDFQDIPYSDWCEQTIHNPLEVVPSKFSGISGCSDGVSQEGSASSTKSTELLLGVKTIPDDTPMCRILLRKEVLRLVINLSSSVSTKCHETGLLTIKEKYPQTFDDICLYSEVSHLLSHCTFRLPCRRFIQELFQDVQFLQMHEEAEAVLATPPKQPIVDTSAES

Row | Target | log2 fold change [1] | log2 fold change (gandotinib) | log2 fold change (tozasertib) | log2 fold change (ispinesib) | log2 fold change [2] | log2 fold change [3] | log2 fold change (duvelisib) | log2 fold change [4] | log2 fold change (crizotinib) | log2 fold change (doramapimod)
1 | RNF185 (UniProt Q96GF1) | -0.036 | 0.104 | -0.112 | -0.024 | – | – | – | – | – | –
2 | SEPTIN5 (UniProt G3XAH0) | -0.089 | -0.153 | -0.028 | -0.017 | -0.042 | 0.087 | -0.032 | -0.036 | – | –
3 | S100A10 (UniProt P60903) | 0.063 | 0.131 | 0.057 | – | -0.004 | – | – | – | – | –
4 | RNF26 (UniProt Q9BY78) | – | 0.008 | – | -0.829 | – | – | – | – | – | –
5 | RUNX1 isoform 8 (UniProt Q01196) | – | 0.088 | – | 0.155 | 0.106 | 0.089 | -0.045 | 0.178 | -0.066 | 0.054
6 | RBM48 isoform 2 (UniProt Q5RL73) | -0.06 | 0.152 | -0.245 | 0.072 | 0.081 | -0.069 | – | – | 0.25 | 0.041
7 | SEMG2 (UniProt Q02383) | -0.021 | -0.032 | -0.043 | – | -0.058 | 0.096 | – | – | – | –
8 | SAFB2 (UniProt K7EQU4) | – | – | – | – | – | 0.275 | – | – | -0.244 | -0.04
9 | SCYL3 isoform 2 (UniProt Q8IZE3) | -0.044 | -0.069 | -0.113 | -0.041 | – | -0.106 | 0.129 | -0.024 | -0.118 | -0.01
10 | RUFY3 isoform 3 (UniProt Q7L099) | -0.085 | -0.012 | 0.002 | -0.048 | 0.017 | – | -0.073 | 0.617 (active) | 0.007 | -0.057
11 | RICTOR isoform 3 (UniProt Q6R327) | – | -0.015 | -0.127 | – | -0.017 | -0.146 | -0.027 | -0.072 | – | –
12 | SH3PXD2B (UniProt A1X283) | 0.055 | 0.077 | -0.1 | – | 0.002 | 0.246 | – | – | – | –
13 | SLC12A5 (UniProt Q9H2X9) | 0.027 | – | -0.039 | – | 0.089 | 0.028 | -0.07 | 0.083 | 0.001 | 0.234
